Assay [1] is described as follows: stimulators of insulin release from INS-1E, primary screen, cell-based, 5 mM glucose, NPC library (AID 1117329;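 active = compound raises insulin release from rat beta cells at 5 mM glucose, no numeric limit stated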). The settings on record: rat INS-1E insulin secretion, at 10 µM, stronger effect = higher value.
Assay [2] in a line: growth inhibition of GSK3B-pretreated HCT116 cells – cell-based, CellTiter-Glo, 0.2 to 20 µM (AID 1117336;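 active = compounds lowering colon cancer cell viability after pretreatment blocking the GSK3B kinase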). The settings on record: HCT116 viability after GSK3B inhibitor, at 20 µM, stronger effect = higher value. A general note: In ATP-based viability assays light output follows the ATP content of the culture.
Assay [3] in a line: inhibition of endothelial tube formation, primary screen, imaging, VEGF stimulated, CD31 staining, tube area, NPC library (AID 1117340). The settings on record: VEGF-stimulated ADSC/ECFC co-culture, at 10 µM, stronger effect = higher value.
The nature of assay [4]: GLP1 release stimulators, primary, NCI-H716, NPC library (AID 1117341;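 active = compound raises GLP1 secretion from the human gut endocrine cells, with no numeric limit stated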). As to conditions: NCI-H716 cells, at 10 µM, stronger effect = higher value.
Assay [5] can be described thus: HCT116 colon cancer cell growth inhibition, primary screen, CellTiter-Glo luminescence, NPC library (AID 1117342;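 active = compounds that lower survival of HCT116 colon cancer cells in the luminescence readout, no numeric limit stated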). The settings on record: at 20 µM (top of the series).
Assay [6] in a line: reduced SW480 viability measured with CellTiter-Glo, NPC library, primary (AID 1117343;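 active = compounds that lower viability of the colon cancer cells in the luminescence readout, with no numeric limit stated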). The settings on record: CellTiter-Glo luminescence; at 20 µM (top of the series).
A short description of assay [7]: NPC library primary testing for decreased DLD-1 cell viability via CellTiter-Glo (AID 1117346;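 active = compounds that lower survival of DLD-1 colon cancer cells in the luminescence readout, no cutoff given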). The settings on record: DLD-1 viability, CellTiter-Glo luminescence; at 20 µM (top of the series).
The target of assay [8] is 6-phosphogluconate dehydrogenase, decarboxylating (Homo sapiens) (UniProt P52209). The assay is described as follows: inhibition of human phosphogluconate dehydrogenase – biochemical, recombinant enzyme, NADPH absorbance, primary screen (AID 1159550;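 active = at least 20% inhibition of 6-phosphogluconate dehydrogenase activity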). The settings on record: recombinant 6PGD, NADPH absorbance 341 nm; at 10 µM; stronger effect = higher value.

Each structure is given as a SMILES string. A number with no mark means an inactive call. Activity calls are given as the source filed them.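 Rule for the calls, unless noted: active = compound that reduces growth-factor-driven endothelial tube area in a mixed cell culture, no cutoff stated; inactive = the rest.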

Sequence of 6-phosphogluconate dehydrogenase, decarboxylating (Homo sapiens) (P52209 whole entry, looked up): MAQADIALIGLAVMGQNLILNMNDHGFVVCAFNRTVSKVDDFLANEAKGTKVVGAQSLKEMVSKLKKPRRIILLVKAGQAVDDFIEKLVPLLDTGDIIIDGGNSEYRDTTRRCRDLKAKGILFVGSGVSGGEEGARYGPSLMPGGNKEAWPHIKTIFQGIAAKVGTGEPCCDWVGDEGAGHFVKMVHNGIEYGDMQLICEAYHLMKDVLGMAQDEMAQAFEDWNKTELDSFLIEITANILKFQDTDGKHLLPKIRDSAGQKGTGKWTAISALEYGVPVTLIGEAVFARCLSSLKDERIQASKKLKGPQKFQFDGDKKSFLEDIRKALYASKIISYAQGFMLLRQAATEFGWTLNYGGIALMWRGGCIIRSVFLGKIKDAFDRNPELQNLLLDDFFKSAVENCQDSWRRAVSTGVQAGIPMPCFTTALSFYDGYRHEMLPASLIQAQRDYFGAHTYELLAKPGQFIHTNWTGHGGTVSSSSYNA

With `C1CCC(C(CC2CCCCN2)C2CCCCC2)CC1` (centres undefined), the insulin secretion stimulation in assay [1] was 7.6%. Moreover, in assay [2], the viability decrease was 101% (active). Also, the tube area decrease in assay [3] is 9.8%. In assay [4], the GLP1 secretion stimulation is 4.9%. For the same molecule, the inhibition of viability in assay [5] is 100% (active). Besides, the results for the viability decrease (inhibition) in assay [6] and in assay [7] were 120% (active) and 103% (active), respectively. Further, the inhibition in assay [8] is 12.3%.
Take `Oc1ccc(Cl)c2cccnc12`: the insulin secretion stimulation in assay [1] was -2.1%. The viability decrease in assay [2] is 57.1% (active). In assay [3], the tube area decrease was 11.9%. Moreover, the GLP1 secretion stimulation in assay [4] is -5.7%. The inhibition of viability in assay [5] was 32.7%. The viability decrease (inhibition) in assay [6] is 84.4% (active); in assay [7] it was 43.6%. Moreover, the inhibition in assay [8] was 10.3%.
Take `NCC1CCC(C(=O)O)CC1` (centres undefined): the insulin secretion stimulation in assay [1] was -1.6%. Further, the viability decrease in assay [2] is -8.4%. Moreover, the tube area decrease in assay [3] was 25.3%. The GLP1 secretion stimulation in assay [4] was 0.1%. In assay [5], the inhibition of viability was -10.3%. In addition, the values for the viability decrease (inhibition) in assay [6] and in assay [7] were 2.1% and -6%, respectively. Moreover, the inhibition in assay [8] is 7.43%.
Regarding `Cc1c(NC(C)C)c(=O)n(-c2ccccc2)n1C`, the insulin secretion stimulation in assay [1] is 0.4%. Also, in assay [2], the viability decrease is 3.8%. Further, the tube area decrease in assay [3] was 4%. The GLP1 secretion stimulation in assay [4] was -0.1% (active). In addition, in assay [5], the inhibition of viability is -11%. Besides, the figures for the viability decrease (inhibition) in assay [6] and in assay [7] were -10% and -1.3%, respectively. The inhibition in assay [8] was 16.7%.
Turning to `Cc1c(N(C)C)c(=O)n(-c2ccccc2)n1C`, the insulin secretion stimulation in assay [1] was 0.4%. In assay [2], the viability decrease is -152%. Also, in assay [3], the tube area decrease was 8.4%. Further, the GLP1 secretion stimulation in assay [4] was -1.9%. Moreover, the inhibition of viability in assay [5] is -13.5%. In addition, the results for the viability decrease (inhibition) in assay [6] and in assay [7] were -4.8% and -6.4%, respectively. For the same molecule, in assay [8], the inhibition is 13.9%.
As for `COc1ccc2cc3[n+](cc2c1OC)CCc1cc2c(cc1-3)OCO2`, the insulin secretion stimulation in assay [1] is 1.05%. Moreover, in assay [2], the viability decrease was 57.5% (active). The tube area decrease in assay [3] was 57.3% (active). Moreover, in assay [4], the GLP1 secretion stimulation is 0.3%. The inhibition of viability in assay [5] is 84% (active). Also, the viability decrease (inhibition) was 33.2% in assay [6] and 62.7% (active) in assay [7]. The inhibition in assay [8] is 10.3%.
Regarding `CCCCOc1ccc(CC(=O)NO)cc1`, the insulin secretion stimulation in assay [1] is 10.6%. Moreover, in assay [2], the viability decrease is 24.3%. The tube area decrease in assay [3] was -1.4%. Besides, in assay [4], the GLP1 secretion stimulation is -1.1%. Besides, the inhibition of viability in assay [5] is 12.7%. In addition, the figures for the viability decrease (inhibition) in assay [6] and in assay [7] were 35.2% and 11.6%, respectively. In addition, the inhibition in assay [8] is -6.77%.
As for `CC(=O)OCC(=O)[C@H]1CC[C@H]2[C@@H]3CCC4=CC(=O)CC[C@]4(C)[C@H]3CC[C@]12C`, the insulin secretion stimulation in assay [1] is 0.3%. In addition, the viability decrease in assay [2] was 0.8%. The tube area decrease in assay [3] is -2.5%. The GLP1 secretion stimulation in assay [4] was -0.6%. For the same molecule, the inhibition of viability in assay [5] is 34.5%. Also, the viability decrease (inhibition) in assay [6] is 1.2%; in assay [7] it was -9.6%. Moreover, in assay [8], the inhibition is 2.51%.
On to `CC1(C)O[C@@H]2C[C@H]3[C@@H]4CCC5=CC(=O)CC[C@]5(C)[C@@]4(F)[C@@H](O)C[C@]3(C)[C@]2(C(=O)CCl)O1`, for which the insulin secretion stimulation in assay [1] was -0.7%. Further, in assay [2], the viability decrease was -39%. The tube area decrease in assay [3] is 10.2%. For the same molecule, the GLP1 secretion stimulation in assay [4] is -1.7%. Moreover, the inhibition of viability in assay [5] is -4.27%. Besides, the viability decrease (inhibition) in assay [6] was 9.4%; in assay [7], -22.2%. Also, the inhibition in assay [8] is 12.4%.
As for `O=C(O)CCCCCCCC(=O)O`, in assay [1], the insulin secretion stimulation is 0.4%. Besides, in assay [2], the viability decrease was -10.2%. Also, the tube area decrease in assay [3] is 2.7%. In addition, in assay [4], the GLP1 secretion stimulation was -4.7%. Also, the inhibition of viability in assay [5] was -4.13%. Besides, the viability decrease (inhibition) is 15% in assay [6] and -3.7% in assay [7]. For the same molecule, the inhibition in assay [8] is -2.42%.
Turning to `COc1ccc(C(=O)CC(=O)c2ccc(C(C)(C)C)cc2)cc1`, in assay [1], the insulin secretion stimulation is 1.3%. Also, the viability decrease in assay [2] was -88.8%. In assay [3], the tube area decrease was -15.2%. Also, the GLP1 secretion stimulation in assay [4] is -3.2%. Also, the inhibition of viability in assay [5] was 15.8%. The viability decrease (inhibition) in assay [6] is 18.1%; in assay [7], 16.6%. The inhibition in assay [8] was -0.365%.
In the case of `COc1ccc(CN(CCN(C)C)c2ncccn2)cc1`, the insulin secretion stimulation in assay [1] was 1.5%. The viability decrease in assay [2] is -26.6%. In addition, the tube area decrease in assay [3] is 5%. In addition, the GLP1 secretion stimulation in assay [4] was 4.9%. In addition, the inhibition of viability in assay [5] is 14.6%. For the same molecule, the viability decrease (inhibition) in assay [6] was 4.3%; in assay [7], -22.1%. Further, the inhibition in assay [8] is 0.837%.
On to `O=c1ccc2ccccc2o1`, for which the insulin secretion stimulation in assay [1] is -1.8%. Moreover, the viability decrease in assay [2] is 3.65%. For the same molecule, the tube area decrease in assay [3] was -29.2%. Moreover, the GLP1 secretion stimulation in assay [4] was 2.9%. Further, in assay [5], the inhibition of viability is 12.6%. Besides, the viability decrease (inhibition) was 19.6% in assay [6] and 6% in assay [7]. Further, the inhibition in assay [8] was -18.6%.

In general, inhibition refers to the change of the read-out against control, counted positive when it falls.

The record behind these values is PubChem BioAssay.
